Screening data deposited in PubChem BioAssay by National Center for Advancing Translational Sciences (NCATS).
This excerpt belongs to a sample that is enriched for hits.
LmPK inh: LmPK (Leishmania mexicana) enzyme inhibition; Q27686; Potency, µM (top dose mostly 57.5 µM), inactives show at the highest dose activity change, negative = inhibition, most hits filed as inhibitors; purified LmPK, Kinase-Glo ATP luminescence, 1 h; AID 1721; hit rate 0.37% among 290,000; also: potency is read from the fitted curve at half-maximal effect; % is scaled to controls: 0 for no effect and ±100 for the full control effect
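Kinase-Glo luminescence read after 1 h RT reaction of 0.1 nM LmPK with 0.5 mM PEP and 0.1 mM ADP. Activity scaled between uninhibited and enzyme-free controls.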
TbPYK inhibitor: T. brucei pyruvate kinase inhibition; Q57TT1; Potency, µM (doses to about 76.8 µM), without a hit: at the highest dose activity, negative = inhibition, usual class: inhibitors; TbPYK enzyme, Kinase-Glo Plus ATP luminescence, 45 min; AID 624173; hit rate 0.12% among 410,000; also: potency is read from the fitted curve at half-maximal effect; % is scaled to controls: 0 for no effect and ±100 for the full control effect; nearly all actives have a fitted effect of over 50% in size
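Screened from lowest to highest concentration, compounds were pinned into TbPYK/substrate mixtures, and ADP (130 uM final) was added. Plates sat at room temperature for 45 min prior to Kinase-Glo Plus detection by luminescence.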
Cycloheximide cs: affects cycloheximide protein synthesis inhibition readout, counter-screen; max response, %; hit rate 12% among 300,000; cell reporter, cycloheximide protein synthesis inhibition counterscreen; in the data active = max response mostly above about 13%, no sharp cut-off; inactive = mostly below about 14%; also: read at 38.3 µM for the half of the compounds with a filed dose; 0% is about no effect
Sm TGR block: inhibitors of Schistosoma mansoni thioredoxin glutathione reductase. Q962Y6. purified TGR, DTNB reduction, TNB absorbance 405 nm. Potency, µM (titrated, usually from 114 µM), without a hit: top-dose activity change, negative = inhibition, hits mostly inhibitors. hit rate 3% among 360,000. AID 485364; also: potency is read from the fitted curve at half-maximal effect; % is scaled to controls: 0 for no effect and ±100 for the full control effect; nearly all actives have a fitted effect of over 60% in size
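Kinetic colorimetric format: TGR-catalysed, NADPH-driven DTNB reduction monitored via TNB absorbance. Enzyme dispensed at 20 nM; compound exposure 15 min at room temperature before reaction start.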
Shiga inhibitor: Shiga toxin inhibition; Vero cells, Shiga toxin protein synthesis inhibition reporter; hit rate 9.2% among 290,000; AID 2315; inhibition, % at 38.7 µM; in the data active = inhibition mostly above about 28%, no sharp cut-off; inactive = mostly below about 43%; also: 0% is about no effect
FBPA Giardia inh: inhibitors of Giardia lamblia fructose-1,6-bisphosphate aldolase. purified Giardia FBPA. hit rate 0.71% among 290,000. A8B2U2. Potency, µM (titrated, usually from 59.6 µM), for inactives: top-dose activity, negative = inhibition, most hits filed as inhibitors; also: potency is read from the fitted curve at half-maximal effect; % is scaled to controls: 0 for no effect and ±100 for the full control effect; nearly all actives have a fitted effect of over 55% in size
Target sequence (A8B2U2 whole entry, looked up): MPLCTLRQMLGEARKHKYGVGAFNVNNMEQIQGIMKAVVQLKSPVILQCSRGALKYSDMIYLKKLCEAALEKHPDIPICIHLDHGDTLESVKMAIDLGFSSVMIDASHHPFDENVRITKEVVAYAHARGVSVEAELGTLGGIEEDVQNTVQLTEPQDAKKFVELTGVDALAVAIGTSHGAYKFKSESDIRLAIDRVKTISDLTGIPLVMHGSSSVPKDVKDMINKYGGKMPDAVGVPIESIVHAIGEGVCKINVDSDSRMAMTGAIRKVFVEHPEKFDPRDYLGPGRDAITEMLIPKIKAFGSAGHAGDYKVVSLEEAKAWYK
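Giardia FBPA (40 nM reagent) was preincubated 10 min at RT with compound (up to 57.5 uM final), then substrate plus GAPDH/TPI/NAD/arsenate coupling system with diaphorase/resazurin was added; resorufin fluorescence (525/598 nm) was read after 20 min.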
Active calls of the source: *; [ ] = dose if it differs, or a comment. Unless noted, calls follow the shape of the dose curve; as a rule, active = well fitted curve in the direction sought with a large enough effect; inconclusive = small, poorly fitted or top-dose-only effect, or another doubt; inactive = no such curve, though single readings can be large; an effect the other way counts as inactive or inconclusive.

Results for O=C(NCc1cc([N+](=O)[O-])ccc1O)c1cccnc1Sc1ccc(Cl)cc1 ?
LmPK inh: -0.9%; TbPYK inhibitor: -4.7%; Cycloheximide cs: 39.7*; Sm TGR block: -2.4%; Shiga inhibitor: 42.5*

How did Cc1ccc(-c2csc(NC(=O)CSC3=NCCS3)n2)cc1 do in these assays?
LmPK inh: 0.4%; Cycloheximide cs: 49.8*; Sm TGR block: 0.2%; Shiga inhibitor: 69.1*; FBPA Giardia inh: -17.9%

How did CCOC(=O)c1ccc(N2C(=O)CC(N3CCC(O)(c4ccc(Br)cc4)CC3)C2=O)cc1 (centres undefined) do in these assays?
LmPK inh: 1.2%; TbPYK inhibitor: -9.3%; Cycloheximide cs: 4.1; Sm TGR block: 50.1µM*; Shiga inhibitor: 7.5; FBPA Giardia inh: 3.6%

Results for CN(C)c1ccc(-c2nc(-c3ccncc3)no2)cc1[N+](=O)[O-] ?
TbPYK inhibitor: -4.6%; Sm TGR block: inconclusive

How did Cc1ccc(C(=O)Nc2ccccc2C(=O)OCc2cc(=O)n3nc(C4CC4)sc3n2)cc1 do in these assays?
TbPYK inhibitor: 3.7%; Sm TGR block: 0.4%

Results for O=C(Cc1ccc(Br)cc1)N1CCc2ccccc2C1 ?
LmPK inh: 1.6%; TbPYK inhibitor: 0.9%; Cycloheximide cs: 39.1*; Sm TGR block: 1.9%; FBPA Giardia inh: 7.3%

How did O=C(O)c1[nH]c2ccccc2c1C(c1cc(Br)ccc1O)c1c(C(=O)O)[nH]c2ccccc12 do in these assays?
LmPK inh: 0.1%; TbPYK inhibitor: 0.4%; Cycloheximide cs: -1.9; Sm TGR block: -15.8%; Shiga inhibitor: -16.6; FBPA Giardia inh: 15.0%

What do the screens show for `COc1ccc(F)cc1S(=O)(=O)NCC1CCCO1` (centres undefined)?
LmPK inh: 0.1%; TbPYK inhibitor: -2.9%; Cycloheximide cs: -2.0; Sm TGR block: 5.2%; FBPA Giardia inh: -0.2%

Results for CC(C)Oc1ccc(CNC(=O)CCCn2c(=O)c3cccn3c3cccnc32)cc1 ?
TbPYK inhibitor: 6.8%; Sm TGR block: 8.3%

How did CC(C)(C)c1ccc(SCCc2ccccn2)cc1 do in these assays?
LmPK inh: -6.3%; TbPYK inhibitor: -0.3%; Cycloheximide cs: 40.1*; Sm TGR block: 7.6%; Shiga inhibitor: 88.5*; FBPA Giardia inh: -0.1%

How did Cc1ccc(-c2cnc3n2CCCCC3)cc1 do in these assays?
LmPK inh: 6.3%; TbPYK inhibitor: -3.2%; Cycloheximide cs: 2.2; Sm TGR block: 8.8%; Shiga inhibitor: 14.4; FBPA Giardia inh: -0.9%

How did CCc1nnc(NC(=O)c2ccc(Cl)nc2)s1 do in these assays?
LmPK inh: -3.1%; TbPYK inhibitor: -1.7%; Cycloheximide cs: 32.1*; Sm TGR block: 3.5%; Shiga inhibitor: 75.0*; FBPA Giardia inh: inconclusive

How did NC(=O)CC1C(=O)N(c2ccccc2)C(=S)N1NC(=O)c1ccc(Br)cc1 (centres undefined) do in these assays?
LmPK inh: -6.7%; TbPYK inhibitor: -1.2%; Cycloheximide cs: 28.6*; Sm TGR block: -0.4%; Shiga inhibitor: 54.5*; FBPA Giardia inh: inconclusive

What do the screens show for `Cc1cc(-c2csc(NC(=O)c3cc4ccccc4o3)n2)c(C)n1C`?
LmPK inh: -6.2%; TbPYK inhibitor: -11.0%; Cycloheximide cs: 31.9*; Sm TGR block: -16.4%; Shiga inhibitor: 40.0*; FBPA Giardia inh: -3.7%

What do the screens show for `CC(=O)c1cccc(Nc2cc(C)nc3nc(-c4ccccc4C)nn23)c1`?
TbPYK inhibitor: -1.9%; Sm TGR block: -7.0%

Results for Cn1c(O)c(/C=N/Nc2ccccc2)c(=O)n(C)c1=O ?
LmPK inh: 2.2%; TbPYK inhibitor: -8.2%; Cycloheximide cs: 5.9; Sm TGR block: -30.1%; Shiga inhibitor: 26.1; FBPA Giardia inh: -22.2%

What do the screens show for `COc1ccc2cnn(-c3ccc(OC(F)(F)Cl)cc3)c(=O)c2c1OC`?
LmPK inh: 2.0%; TbPYK inhibitor: -2.8%; Cycloheximide cs: 0.7; Sm TGR block: -0.1%; Shiga inhibitor: -9.9; FBPA Giardia inh: 1.0%

Results for CCc1ccccc1NC(=O)c1cn(C)c(=O)c2ccccc12 ?
TbPYK inhibitor: inconclusive; Sm TGR block: -4.1%

What do the screens show for `CC(C)(C)c1ccc(-c2noc(CCC(=O)NCc3ccco3)n2)cc1`?
LmPK inh: -6.3%; TbPYK inhibitor: -2.4%; Cycloheximide cs: 34.2*; Sm TGR block: -7.5%; Shiga inhibitor: 73.5; FBPA Giardia inh: -1.0%

How did Cc1c(C(=O)NCc2ccc(C(C)C)cc2)sc(=O)n1Cc1ccc(S(=O)(=O)N(C)C)cc1 do in these assays?
TbPYK inhibitor: 3.8%

How did COc1ccccc1OC(=O)c1cc2ccccc2oc1=O do in these assays?
LmPK inh: -0.2%; TbPYK inhibitor: 1.6%; Cycloheximide cs: 0.4; Sm TGR block: -21.3%; Shiga inhibitor: 18.0; FBPA Giardia inh: -0.4%

Results for O=C(Nc1ccccc1C(F)(F)F)c1cc(-c2ccco2)on1 ?
LmPK inh: -12.6%; TbPYK inhibitor: 0.0%; Cycloheximide cs: 11.8; Sm TGR block: -10.2%; Shiga inhibitor: 57.8*; FBPA Giardia inh: -1.4%

What do the screens show for `CC(C)c1ccc(CNC(=O)CCc2ccccc2)cc1`?
LmPK inh: 13.2%; TbPYK inhibitor: -6.3%; Cycloheximide cs: 17.5; Sm TGR block: -2.0%; Shiga inhibitor: 17.1; FBPA Giardia inh: 1.0%

How did COc1cc(NC(=O)c2cccs2)c(C(=O)OCC(=O)c2cc(C)n(-c3ccc(F)cc3)c2C)cc1OC do in these assays?
LmPK inh: 0.9%; TbPYK inhibitor: -0.3%; Cycloheximide cs: 123.1*; Sm TGR block: -12.3%; Shiga inhibitor: 98.0*; FBPA Giardia inh: 5.6%

How did COc1ccc(NC(=S)Nc2ccccc2OC)c(OC)c1 do in these assays?
LmPK inh: 3.0%; TbPYK inhibitor: 4.8%; Cycloheximide cs: 7.4; Shiga inhibitor: 3.6; FBPA Giardia inh: -18.6%

What do the screens show for `CCCOc1ccc(/C=N/Nc2cccc([N+](=O)[O-])c2)c(O)c1`?
LmPK inh: -4.3%; TbPYK inhibitor: 8.3%; Cycloheximide cs: 82.4*; Sm TGR block: -9.8%; Shiga inhibitor: 80.5*; FBPA Giardia inh: 2.4%

What do the screens show for `CC(=O)c1ccc(NC(=O)CCc2ccc(C)o2)cc1`?
LmPK inh: 4.1%; TbPYK inhibitor: -5.1%; Cycloheximide cs: 12.8*; Sm TGR block: -14.8%; Shiga inhibitor: 15.9; FBPA Giardia inh: 6.0%

How did Cc1ccc2cc(C#N)c(SCC(=O)N3CCCC3)nc2c1 do in these assays?
LmPK inh: 8.9%; TbPYK inhibitor: -14.9%; Cycloheximide cs: 22.2*; Sm TGR block: 4.9%; Shiga inhibitor: 27.0; FBPA Giardia inh: 1.2%

Results for O=C(O)c1ccc(N/N=C/c2ccc(-c3ccccc3Cl)o2)cc1 ?
LmPK inh: 5.5%; TbPYK inhibitor: -1.1%; Cycloheximide cs: 50.4*; Sm TGR block: -9.4%; Shiga inhibitor: 99.7*; FBPA Giardia inh: 3.1%

Results for CCCCN(CC)CCCNC(=O)c1cc2cc3ccc(OC)cc3nc2o1 ?
LmPK inh: -1.8%; TbPYK inhibitor: -2.3%; Cycloheximide cs: -0.6; Sm TGR block: -8.0%; Shiga inhibitor: -7.2; FBPA Giardia inh: -7.5%

How did CCc1ccccc1OCCSc1nnc(-c2cc(OC)c(OC)c(OC)c2)o1 do in these assays?
TbPYK inhibitor: -8.2%; Sm TGR block: -12.8%
